Screens deposited in PubChem BioAssay by National Center for Advancing Translational Sciences (NCATS).
SARS PLpro yeast = inhibitors of SARS-CoV papain-like protease in yeast; S. cerevisiae expressing SARS-CoV PLpro, growth rescue; Potency, µM (top dose mostly 32.9 µM), for the others: at the top dose activity, positive = growth rescue, hits mostly activators; hit rate 0.19% among 330,000; calls by dose curve; note: 0% is about no effect; nearly all actives have a fitted effect of over 55% in size
AmpC inh detg = AmpC beta-lactamase inhibition with detergent present; AmpC hydrolysis of nitrocefin, absorbance 480 nm, 0.01% Triton; hit rate 0.041% among 370,000; Potency, µM (doses to about 114 µM), for the others: at the highest dose activity change, negative = inhibition, hits mostly inhibitors; P00811;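 note: 0% = no-compound wells and -100% = no-enzyme wells; nearly all actives have a fitted effect of over 25% in size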
Target sequence (P00811 whole entry, looked up): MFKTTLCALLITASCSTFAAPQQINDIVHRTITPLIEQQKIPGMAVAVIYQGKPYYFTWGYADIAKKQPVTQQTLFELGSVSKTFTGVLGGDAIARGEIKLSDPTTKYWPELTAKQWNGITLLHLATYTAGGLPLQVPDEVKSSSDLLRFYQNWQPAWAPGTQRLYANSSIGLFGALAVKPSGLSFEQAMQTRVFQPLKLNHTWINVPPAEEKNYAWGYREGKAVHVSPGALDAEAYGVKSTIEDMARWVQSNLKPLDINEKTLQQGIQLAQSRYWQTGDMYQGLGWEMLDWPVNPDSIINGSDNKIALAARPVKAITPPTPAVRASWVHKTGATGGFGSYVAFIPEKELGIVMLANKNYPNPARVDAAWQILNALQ
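AmpC (5.3 nM in the dispensed reagent) in 20 mM phosphate pH 7.0 with 0.01% (detergent screen) or 0.0001% Triton X-100 was preincubated with compounds for 15 min at room temperature. Nitrocefin was then added from an 800 uM solution, and hydrolysis was followed at 480 nm.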
AMA1-RON2 inh = AMA1-RON2 (P. falciparum) interaction inhibition. Potency, µM (titrated, usually from 58.2 µM), inactives show at the top dose activity change, negative = inhibition, hits mostly inhibitors. AlphaScreen AMA1-biotinylated RON2 peptide binding. hit rate 0.2% among 360,000;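 note: 0% = vehicle wells and -100% = peptide control; nearly all actives have a fitted effect of over 45% in size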
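AMA1 (3D7) with his tag at 25 nM final met compounds first, then biotinylated RON2 peptide at 25 nM; detection used donor plus acceptor beads, 10 µg/mL apiece, read by AlphaScreen after 30 min at room temperature.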
AmpC inh no detg = inhibitors of E. coli AmpC beta-lactamase without detergent. Potency, µM (top dose mostly 57.1 µM), inactives show at the highest dose activity change, negative = inhibition, most hits filed as inhibitors. hit rate 0.52% among 330,000. AmpC nitrocefin hydrolysis, absorbance 480 nm, 0.0001% Triton. AID 485341;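 note: plate controls were no compound for no effect and no enzyme for full effect; nearly all actives have a fitted effect of over 20% in size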
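20 mM phosphate pH 7.0 + 0.01% (detergent screen) or 0.0001% Triton X-100; 5.3 nM AmpC reagent; cpd preinc 15 min RT; nitrocefin (800 uM stock) to start; A480 q20 s × 4 min; Activity was normalised to no-enzyme and no-compound control wells.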
NS1 function inh = blocks influenza NS1 protein function. Potency, µM (titrated, usually from 46.1 µM), for inactives: at the highest dose activity, positive = more growth. hit rate 0.4% among 270,000; calls by dose curve; note: actives are rising curves; nearly all actives have a fitted effect of over 50% in size
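A cell-based growth assay was used: compounds that relieve NS1-induced slow growth of budding yeast raise OD600. Assay medium was yeast nitrogen base with ammonium sulphate and -URA supplement, pH 6.0, with 2% galactose.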
* hit, by the source's call; ? = inconclusive; . = not tested or not shown; [ ] = remark or other dose. In the library only some 0.99% were active in any assay of this set; here they are far more common. Unless noted, calls come from the whole dose curve; as a rule, active = well fitted curve in the direction sought with a large enough effect; inconclusive = small, poorly fitted or top-dose-only effect, or another doubt; inactive = no such curve, though single readings can be large; an effect the other way counts as inactive or inconclusive. Potency is the fitted concentration of half-maximal effect.

SMILES	SARS PLpro yeast	AmpC inh detg	AMA1-RON2 inh	AmpC inh no detg	NS1 function inh
COc1ccccc1N(CC(=O)NCCSc1ccccc1)S(=O)(=O)c1ccc(C)cc1	.	5%	.	.	.
COc1ccc(C(=O)Nc2ccccc2)cc1NC(=O)c1ccc([N+](=O)[O-])cc1	-3%	-9%	-10%	18µM*	3%
Cc1cc(=O)[nH]c(SCC(=O)Nc2ccc(Br)cn2)n1	-2%	4%	-1%	1.3µM*	?
Cc1ccc(NC(=O)CCCCCC2NC(=O)NC2C)cc1 (stereo not given)	2%	?	0.21µM*	0%	-2%
CC1Cc2ccccc2N1Cc1cc(=O)c(OCC(=O)Nc2ccccc2)co1 (stereo not given)	-4%	-13%	-1%	35µM*	.
COc1cccc(Nc2ncnc3nc[nH]c23)c1	2%	?	-8%	3.2µM*	13%
COc1ccc(CNC(=S)NCc2ccc(OC)cc2)cc1	0%	0%	6%	-20%	2%
CC1Cc2nc(SCC(=O)N3CCN(c4ccccc4)CC3)n(CCc3ccccc3)c(=O)c2S1 (stereo not given)	-10%	-12%	-24%	3.5µM*	?
CC(=O)Nc1sc(/C(C#N)=C/c2ccc(Cl)c(Cl)c2)nc1-c1ccc(C)cc1	-11%	-3%	36%	4.5µM*	45%
O=C(NCc1ccc(F)cc1Cl)c1ccc(CSCc2ccccc2Cl)o1	.	5%	.	.	.
Cc1ccc(S(=O)(=O)C(CNS(=O)(=O)c2cc(F)ccc2F)c2cccs2)cc1 (stereo not given)	.	-7%	.	.	.
COc1cccc(-c2sc3ccc(OC)cc3c2-c2ccc(OCCN(C)C)cc2)c1	4%	.	14µM*	137%	.
COc1cc(NCCC(=O)c2cccs2)c(OC)cc1Cl	-5%	?	14µM*	-23%	.
Cc1cccc(NC(=S)NCCc2ccccc2)n1	0%	1%	-17%	-8%[2.29 µM]	-5%
CCOc1ccc(/C=C/C(=O)c2cc(Br)ccc(=O)c2O)cc1	-82%	?	?	32µM*	-28%
COc1ccc(CN2CCCCCC2)cc1	1%	?	-2%	-16%	-10%
COc1ccc(Cn2c3nc4ccccc4nc3c3c(=O)n(Cc4ccco4)cnc32)cc1	-3%	0%	.	0%	8.9µM*
COC(=O)c1ccccc1NC(=O)C1CCN(S(C)(=O)=O)CC1	2%	0%	-3%	0.16µM*	6%
Cc1cccc(NC(=O)CN2C(=O)S/C(=C\c3ccc(O)c([N+](=O)[O-])c3)C2=O)c1	-3%	1%	-15%	-42%	.
CCOC(=O)c1ncccc1NC(=O)CC(=O)Nc1cccnc1C(=O)OCC	.	.	14µM*	.	.
O=C(CCCCCn1c(=O)[nH]c2ccccc2c1=O)N1CCN(c2ccc(Cl)cc2)CC1	.	0%	.	.	.
CCc1ccc(NC(=O)Cn2nnc(-c3ccccc3N)n2)cc1	.	-3%	.	.	.
Cc1ccc(Cl)cc1NC(=O)N1CCc2cc(S(=O)(=O)N3CCC(C)CC3)ccc21	.	22%	.	.	.
O=C(CNCCC1=CCCCC1)Nc1ccc(N2CCCCCC2)cc1	-8%	-12%	35µM*	57%	-11%
COCCNC(=O)C(=O)Nc1ccc2nc3n(c(=O)c2c1)CCCCC3	.	16%	.	.	.
SMILES	SARS PLpro yeast	AmpC inh detg	AMA1-RON2 inh	AmpC inh no detg	NS1 function inh
CCCC[n+]1c2ccccc2cc2ccccc21	-11%	32µM*	0%	-24%	-58%
COC(=O)c1sccc1S(=O)(=O)Nc1ccc(S(N)(=O)=O)cc1	1%	-7%	-16%	-10%	-1%
CCS(=O)(=O)N1CCN(S(=O)(=O)c2ccc(Cl)s2)CC1	0%	9%	-11%	-25%	19%
Cc1ccc(NC(=O)OCc2ccccc2S(C)=O)cc1 (stereo not given)	2%	?	16%	-6%	.
CCn1c2ccccc2c2cc(CN3CCN(Cc4cc(OC)c(O)c(OC)c4)CC3)ccc21	.	0%	.	.	.
OCCN1CCN(C(c2ccccc2Cl)c2sc3nc(-c4ccco4)nn3c2O)CC1 (stereo not given)	.	-1%	.	.	.
CCOC(=O)/C=C/C(=O)Nc1ccc(S(=O)(=O)N2CCc3ccccc32)cc1	-14%	-11%	-1%	16µM*	-9%
Cc1cccc(OCC(=O)Nc2ccccc2OCc2cc(=O)n3cc(C)ccc3n2)c1	.	13%	.	.	.
CC(=O)c1ccc(NC(=O)c2noc3c2CSc2ccccc2-3)cc1	.	20%	.	.	.
Cc1nc(N)ncc1-c1ccc2c(c1)OCO2	9%	0%	2%	-16%	0%
COc1ccc(N=C2NC(=O)/C(=C/c3ccco3)S2)cc1	-2%	2%	-12%	11µM*	-4%
Cc1cc(C(=O)Nn2c(-c3ccc(Br)cc3)nc3ccccc3c2=O)ccc1[N+](=O)[O-]	-25%	-13%	3%	14µM*	17%
OCCN1CCN(c2ncnc3nc[nH]c23)CC1	2%	?	-2%	45µM*	-105%
COC(=O)c1ccc(CN(c2ccc(C(=O)O)c(O)c2)S(=O)(=O)c2ccc(Cl)c([N+](=O)[O-])c2)cc1	-2%	-4%	-4%	7.9µM*	-1%
COc1cccc(OCC(=O)Nc2nnc3n2CCS3)c1	.	-2%	.	.	.
Cc1nnc(Sc2cc(NCCO)c([N+](=O)[O-])c3nonc23)s1	4%	?	-4%	-57%	.
COc1ccccc1Nc1ccc(NC(=O)c2cccc([N+](=O)[O-])c2C)cc1	-4%	1%	-28%	3.2µM*	15%
Cc1cccc(-n2ccnc2SCC(=O)Nc2cccc3ccccc23)c1	.	10%	.	.	.
CC(C)(C)c1ccc(C(=O)NNc2cc(N3CCCCC3)nc(N3CCCCC3)n2)cc1	-3%	-1%	16%	0.16µM*	5%
CCN(CCCNc1cc2c(c(N)c1S(=O)(=O)O)C(=O)c1ccccc1C2=O)c1ccccc1	.	.	14µM*	.	.
